BoNT A protease: BoNT/A light chain protease inhibitors, primary screen, biochemical, flow cytometry, MLPCN library; multiplex microsphere protease substrate cleavage; inhibition, % at 10 µM; hit rate 0.17% among 360,000; AID 588499, 2011; further: plate controls were buffer without enzyme for full effect and enzyme alone for no effect
MazEF act: activators of E. coli MazEF toxin-antitoxin RNase, primary screen, biochemical, fluorescence, uHTS | AID 504720, 2011 | Endoribonuclease toxin MazF (Escherichia coli (strain K12)), P0AE70 | FAM/BHQ RNA-DNA oligo cleavage fluorescence, 5 h | hit rate 0.32% among 350,000 | activation, % at 20 µM; in the data active means activation above about 50%
BoNT F protease: BoNT/F light chain protease inhibitors, primary screen, biochemical, flow cytometry, MLPCN library; Botulinum neurotoxin type F light chain protease (Clostridium botulinum); Multiplex microsphere protease cleavage assay; inhibition, % at 10 µM; hit rate 0.22% among 360,000; AID 588497, 2011; in the data active means inhibition above about 35%, passing the limit was not always enough; inconclusive means no clear call, values can overlap the other calls; further: plate controls were buffer without enzyme for full effect and enzyme alone for no effect
Autofluor counter: counter-screen for toxin protease inhibitors: compound fluorescence | compound autofluorescence counterscreen, microsphere flow cytometry; stronger effect = higher value | fluorescence intensity (test concentration not listed) | hit rate 3.1% among 360,000; in the data active means fluorescence intensity above about 16000; inconclusive means no clear call, values can overlap the other calls
Anthrax LF inh2: Bacillus anthracis LF protease inhibitors, primary screen, biochemical, multiplex microsphere, MLPCN library; multiplex microsphere protease cleavage assay; inhibition, % at 10 µM; Lethal factor (Bacillus anthracis), P15917; hit rate 0.12% among 360,000; further: plate controls were buffer without enzyme for full effect and enzyme alone for no effect
Starred values were filed as active, the others as inactive; ? = inconclusive; . = not tested or not shown; + = active, no number. A selection: hits, their analogues and other compounds. The true share with any hit is near 3.7%. Unless noted, no stated cut-off is given here; in the data, active means inhibition above about 30%; inconclusive means no clear call, values can overlap the other calls; inactive means below that.

SMILES | BoNT A protease | MazEF act | BoNT F protease | Autofluor counter | Anthrax LF inh2
CCCCC(=O)Nc1ccc(C(=O)NCCc2ccccc2)cc1 | 0 | -3 | -2 | 6283 | -3
CC(=O)C(=Cc1ccc(-c2ccccc2)cc1)C(=O)c1ccccc1 | 0 | . | -11 | 6532 | -7
Cc1cc(Br)c(NC(=O)COC(=O)c2ccc[n+]([O-])c2)c(Br)c1 | 1 | 4 | 2 | 3800 | 3
CCOC(=O)C1(Cc2ccccc2)CCCN(C(=O)COc2ccccc2OC)C1 (stereo not given) | 0 | -1 | -1 | 3742 | -6
O=C(CN1C(=O)C2(OCCCO2)c2ccccc21)NCc1ccccc1 | -3 | -10 | -4 | 17108* | -4
O=C(c1cnc2ccccn2c1=O)N1CCCc2ccccc21 | 9 | -4 | 10 | 17332* | -6
Cc1ccc(-n2c(N)c(C(=O)N3CCCCC3)sc2=S)cc1 | . | 2 | . | . | .
C=CCN1C(=O)C(C(C)CC)NC1=S (stereo not given) | ? | -3 | 8 | 18817* | -5
CCCOP(=O)(c1ccc(N(C)C)cc1)C(O)c1ccncc1 (stereo not given) | 2 | 0 | 3 | 19418* | -8
O=C(O)C(CCC(C(=O)O)c1ccccc1)c1ccccc1 (stereo not given) | 0 | 7 | 1 | 4477 | -3
O=C(C1CC(=O)N(c2ccccc2)C1)N1CCN(C2=NS(=O)(=O)c3ccccc32)CC1 (stereo not given) | -1 | 3 | 0 | 23523* | 0
CCn1c(SCC(=O)NC2CCCCC2)nnc1-c1cccs1 | 4 | 1 | 3 | 20887* | -17
CCOC(=O)N1CCN(C(=O)CN(Cc2ccc(Cl)cc2)S(C)(=O)=O)CC1 | 0 | -7 | 6 | 2834 | 1
O=C(CSc1nc2ccccc2c(=O)n1Cc1ccco1)N1CCCCCC1 | ? | 0 | -4 | 21631* | -12
Cc1cc(C(=O)NCc2cc(C)n(C)n2)sc1-c1ccccc1 | 3 | -1 | 3 | 18215* | -9
Cc1ccc2nc(C3CCN(C(=O)c4ccco4)CC3)[nH]c2c1 | 0 | 3 | -1 | 23117* | -2
CC(OC(=O)CN1C(=O)c2ccccc2C1=O)C(=O)NC1CCCC1 (stereo not given) | 2 | 2 | 4 | 3431 | -6
Cc1ccc(OCCNc2ccc(S(=O)(=O)N3CCCC3)cn2)cc1 | -4 | 3 | -7 | 7214 | ?
COc1ccc(Br)cc1C1NC(=O)c2c(sc3c2CCN(C)C3)N1 (stereo not given) | 8 | -8 | 6 | 3247 | 11
CC(C)c1ccccc1N=C1SCCCN1C(=O)c1cccc(N2C(=O)CCC2=O)c1 | 0 | 0 | ? | ? | -7
CC1(C(=O)Nc2ccccc2F)CCN1C(=O)Cc1ccc(-c2ccccc2)cc1 (stereo not given) | 0 | . | -6 | 3895 | -4
CC(C)NC(=O)C1(C)CCN1C(=O)c1ccc2c(c1)OCO2 (stereo not given) | 0 | . | 1 | 3446 | -3
CC1CN(C(=O)C(c2ccccc2)c2ccccc2)CC(C)O1 (stereo not given) | -6 | 4 | -8 | 25891* | -5
[O-][N+]1=c2ccc(Nc3ccccc3)cc2=NC12CCCCC2 | -1 | 0 | -15 | 16589* | -8
COc1cccc(C#Cc2c(C=O)n(C)c3ccccc23)c1 | 36* | -22 | 13 | 3517 | 37*
SMILES | BoNT A protease | MazEF act | BoNT F protease | Autofluor counter | Anthrax LF inh2
Cc1noc(NS(=O)(=O)c2ccc(NC(=O)c3ccoc3C)cc2)c1C | 0 | 2 | 1 | 6406 | -3
Cc1cccc(NC(=O)/C(=C\c2cccs2)NC(=O)c2ccccc2)c1 | 0 | 59* | 2 | 3365 | -5
O=C(Nc1ccccc1N1CCOCC1)[C@@H]1O[C@H](CO)[C@H](O)[C@H](O)[C@H]1O | 0 | . | -3 | 3910 | 4
Cc1ccc(S(=O)(=O)N2CCN=C2SCc2ccc(Cl)c(Cl)c2)cc1 | 0 | + | 1 | 2587 | -1
C[C@@]12C(=O)N(Cc3ccccc3)CC(=O)N1[C@H]1c3ccccc3OC[C@@H]1[C@@H]2c1ccccc1 | -1 | 5 | 5 | 4305 | 5
COc1ccc(-c2oc3ncnc(N)c3c2-c2ccccc2)cc1 | 3 | 15 | 4 | 21630* | 1
COc1ccccc1NCC(=O)N/N=C/c1cccnc1 | -3 | -14 | -3 | 23032* | -2
O=C1CCc2cc(S(=O)(=O)NCc3ccc(F)cc3)cc3c2N1CC3 | 3 | 4 | 5 | ? | -2
COc1cccc(N2C(=O)C(CC(=O)Nc3ccccc3)N(C3CCCCC3)C2=O)c1 (stereo not given) | 3 | -2 | 6 | 19391* | -4
O=C(c1ccc(N2CCCC2)c([N+](=O)[O-])c1)N1CCN(S(=O)(=O)c2ccccc2)CC1 | -3 | 4 | 6 | ? | -2
CCCCN1C(=O)C(NC(=O)c2cccnc2)(C(F)(F)F)C2=C1CC(C)(C)CC2=O (stereo not given) | 2 | -2 | 3 | 23010* | -2
CCN(CC)c1ccc(C(=O)O)cc1 | 0 | -12 | 2 | 2906 | 1
Cc1sc(NC(=O)CCC(=O)O)c(C(N)=O)c1-c1ccccc1 | 1 | 5 | -1 | 2079 | 0
O=C(NC1CCCCC1)N1CCN(c2ncccn2)CC1 | 1 | 11 | 5 | 23207* | -3
CC1(C)C(c2ccccc2)=NC(c2cccnc2)N1O (stereo not given) | ? | -1 | 0 | 21816* | 0
CCCn1c(SCC(=O)Nc2ccc(NC(C)=O)cc2)nc2c1c(=O)n(C)c(=O)n2C | 1 | 2 | -16 | 3461 | -7
CCC(C)C(=O)Nc1nnc(SCC(=O)N2C(C)CCCC2C)s1 (stereo not given) | 0 | 1 | -7 | 3064 | 8
Cc1ccc([C@@H]2CC(=O)[C@@H]3CN(S(=O)(=O)c4ccc(C)cc4)[C@H](c4ccc(Cl)cc4)C[C@@H]3N2S(=O)(=O)c2ccc(C)cc2)cc1 | 0 | -7 | 4 | 4302 | 2
CCn1cc([N+](=O)[O-])c(C(=O)Nc2c(C)nn(Cc3c(F)c(F)c(F)c(F)c3F)c2C)n1 | 4 | 8 | 4 | 20974* | 0
COc1cccc(/C=N/n2c(=S)n(C)c3cc(C)c(C)cc32)c1OC | ? | -4 | -4 | 22389* | -3
O=C(NCC1CCCO1)C(c1ccc(F)cc1)N(C(=O)Cn1nnc(-c2ccc(F)cc2)n1)c1cccc(O)c1 (stereo not given) | 0 | -4 | 0 | 3388 | -1
CCOc1cc(NC(=S)Nc2ccccc2)c(OCC)cc1NC(=O)c1ccccc1 | -2 | 2 | -8 | 23797* | -3
COc1cccc(N2CCN(Cc3ccc(Cl)cc3)CC2)c1 | 0 | -11 | -14 | 10809 | -8
C[C@H]1O[C@H](C2CCCC2)CC2=C1C(=O)OC(C)(C)O2 | 1 | . | 5 | 5621 | 2
Cc1nc(NCC2CCCO2)c2oc3ccccc3c2n1 (stereo not given) | 3 | 1 | 4 | 21375* | 0
O=C(CSCc1ccccc1Cl)N1CCN(c2ccccn2)CC1 | 1 | 2 | 4 | 8945 | -1
CCOC(=O)C1=C(c2ccccc2)NC(SCC(N)=O)=C(C#N)C1c1cccnc1 (stereo not given) | 3 | 6 | 4 | 19434* | -2
O=C(CNC(=O)c1n[nH]c2ccccc12)Nc1ccc(F)c(F)c1F | -1 | -2 | 4 | 8261 | -2
COC(=O)c1ccc2c(=O)n(CCCCCC(=O)N3CCN(c4ccccc4)CC3)c(=O)[nH]c2c1 | -1 | -5 | -8 | 2890 | -4
COc1ccc(NC(=O)C2C3C=CC(C3)C2C(=O)NCc2ccco2)cc1 (stereo not given) | -1 | 2 | -1 | 16864* | 0

Screening results from PubChem.
